Results on 6 molecules are retold here after PubChem BioAssay (NCATS).

Results filed as inconclusive are left out. Entries that show only a call come without a potency. Active and inactive are the calls of the source. The call rests on the fitted dose curve; in most records, active means well fitted cell-killing curve with a large enough effect; inconclusive means small, poorly fitted or top-dose-only effect, or effect the other way; inactive means no such curve, though single readings can be large or run the other way.
Potency means the concentration at half of the fitted maximal effect.

A short description of this experiment: Viability qHTS for spleen associated tyrosine kinase inhibitor (SYKi) naive MV4-11 cells (AID 1963823). Further: nearly all actives have a fitted effect of over 40% in size. Particulars: MV4-11 AML viability, CellTiter-Glo luminescence, 72 h; series mostly up to 45 µM. The gist of the method:
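qHTS, SYK inhibitor-naive MV4-11; 500 cells/well; 72 hr compound exposure, 37 C; CellTiter-Glo added, 10 min RT; luminescence read.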
For orientation: Quantitative high-throughput screening tests each substance at several concentrations.
As for `C/C=C(/C)C(=O)OC1C2OC2C2(CO2)C2C3OC(=O)C(C)C3CCC12C` (stereo unspecified), the Potency entry is “inactive”.

As to `O=C1OC2(c3ccccc31)c1cc(Br)c(O)c(Br)c1Oc1c2cc(Br)c(O)c1Br`, the Potency entry was “inactive”.

Turning to `COC(=O)C1C(c2ccc(O)cc2)C(C(=O)O)C1c1ccc(O)cc1` (stereo unspecified), the Potency result is “inactive”.

As for `C#CCCCn1cc(-c2cccc3c2N[C@@H](C)CC(=O)N3)cn1`, the Potency result is “inactive”.

Turning to `CC(C)(C)NC(=O)[C@H]1CC[C@H]2[C@@H]3CC[C@H]4NC(=O)CC[C@]4(C)[C@H]3CC[C@]12C`, the Potency entry is “inactive”.

For `COC1CC(=O)C23C(=O)NC(Cc4c[nH]c5ccccc45)C2C(C)C2(C)OC2C3/C=C/CC(C)CC1O` (stereo unspecified), the Potency was 3.99 µM (active).
